Screens from PubChem BioAssay.
Shown are actives, neighbours in structure and some others; about 10% of the full set was active somewhere.
GPT2 inh: Primary qHTS assay for inhibitors of Glutamate pyruvate transaminase 2 (GPT2); Potency, µM (series often up to 57.7 µM), without a hit: top-dose activity change, negative = inhibition, most hits filed as inhibitors; Recombinant GPT2, coupled pyruvate oxidase/HRP Amplex Red fluorescence; Alanine aminotransferase 2 (Homo sapiens), Q8TD30; 0.25% of 100,000 active; also: % is scaled to controls: 0 for no effect and ±100 for the full control effect; nearly all actives have a fitted effect of over 60% in size
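GPT2 10ng/uL, a-KG 250uM, L-Ala 2mM, HEPES pH7.5 + 0.0001% Tween; 30 min RT. Then Amplex mix (PO/HRP/ThPP), 30 min RT dark, fluorescence. AOA 50uM used as positive control.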
NPR1 antag: Natriuretic polypeptide receptor (hNpr1) antagonism - Primary qHTS | 1.6% of 76,000 active | Potency, µM (doses to about 46.3 µM), for inactives: at the top dose activity change, negative = inhibition, usual class: inhibitors | HEK293 hNpr1 GloSensor cGMP, ANP-stimulated luminescence | Atrial natriuretic peptide receptor 1 (Homo sapiens), P16066 | AID 1347048, 2019; calls by dose curve; also: % is scaled to controls: 0 for no effect and ±100 for the full control effect; nearly all actives have a fitted effect of over 60% in size
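Compound pre-incubated 30 min at room temperature on GloSensor-loaded HEK293 cells stably carrying hNpr1 and the pGS-40F cGMP biosensor. Stimulation uses hNppA at 0.1 nM final; luminescence is taken at baseline and 20 min post-agonist.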
NIH3T3 tox: Cytotoxic Profiling in NIH 3T3 Cell Line of Diverse Libraries Using Quantitative High-Throughput Screening; NIH 3T3 viability, CellTiter-Glo ATP luminescence, 48-72 h; Potency, µM (top dose mostly 96.7 µM), for inactives: top-dose activity change, negative = cytotoxicity, actives largely listed as inhibitors; 4.3% of 94,000 active; AID 1345082, 2018; also: % is scaled to controls: 0 for no effect and ±100 for the full control effect; nearly all actives have a fitted effect of over 55% in size
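ATP-dependent luminescence (CellTiter-Glo) served as the viability signal for NIH 3T3 cells treated with compound for 48 or 72 hr at 37 °C.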
FLuc inh-1: Firefly luciferase inhibition profiling of diverse chemical library using quantitative high-throughput screening; Luciferin 4-monooxygenase (Photinus pyralis), P08659; purified P. pyralis luciferase, luminescence, biochemical; Potency, µM (highest dose often 115 µM), most hits filed as inhibitors; 2.5% of 76,000 active; also: % is scaled to controls: 0 for no effect and ±100 for the full control effect; nearly all actives have a fitted effect of over 65% in size
Target sequence (P08659 whole entry, looked up): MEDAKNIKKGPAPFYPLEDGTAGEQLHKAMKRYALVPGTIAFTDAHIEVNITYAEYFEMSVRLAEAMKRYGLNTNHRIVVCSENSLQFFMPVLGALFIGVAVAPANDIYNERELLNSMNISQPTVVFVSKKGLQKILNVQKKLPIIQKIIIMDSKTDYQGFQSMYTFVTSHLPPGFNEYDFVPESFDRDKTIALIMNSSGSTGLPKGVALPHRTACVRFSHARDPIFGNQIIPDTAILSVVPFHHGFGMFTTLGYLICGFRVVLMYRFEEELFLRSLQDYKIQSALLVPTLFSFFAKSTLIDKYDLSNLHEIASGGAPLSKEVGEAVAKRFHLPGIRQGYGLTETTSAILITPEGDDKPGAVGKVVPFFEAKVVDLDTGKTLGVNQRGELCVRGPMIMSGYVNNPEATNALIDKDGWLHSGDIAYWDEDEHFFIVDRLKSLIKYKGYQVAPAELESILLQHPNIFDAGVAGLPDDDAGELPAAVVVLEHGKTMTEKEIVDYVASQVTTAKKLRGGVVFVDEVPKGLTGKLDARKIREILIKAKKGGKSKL
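FLuc 10nM, D-luciferin 10uM, ATP 10uM, Mg acetate 10mM, Tris acetate pH 7.5, Tween/BSA; cpd qHTS; enzyme added last; CCD luminescence.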
HEK cytotox: Cytotoxic Profiling in HEK 293 Cell Line of Diverse Libraries Using Quantitative High-Throughput Screening; HEK 293 viability, ATP luminescence (CellTiter-Glo), 48-72 h; Potency, µM (top dose mostly 115 µM), inactives show at the highest dose activity change, negative = cytotoxicity, usual class: inhibitors; 6.6% of 94,000 active; AID 1345083, 2018; also: % is scaled to controls: 0 for no effect and ±100 for the full control effect; nearly all actives have a fitted effect of over 60% in size
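ATP-coupled CellTiter-Glo luminescence served as viability read-out, recorded 10 min after reagent addition at room temperature. HEK 293 cells, 250 cells/well, had been incubated with pintool-transferred compound for 48 or 72 hr at 37 degree Celsius.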
FLuc SDR no ATP: Firefly luciferase (FLuc-C-HiBiT) SDR gain of signal screen - without ATP; shares compounds with FLuc inh-1; Purified FLuc-C-HiBiT, Nano-Glo HiBiT luminescence, no ATP; Potency, µM (series often up to 32.7 µM), for the others: top-dose activation (signal gain), most hits filed as activators; 7.8% of 1,300 active; AID 1963318, 2024; also: nearly all actives have a fitted effect of over 55% in size
FLuc SDR ATP: Firefly luciferase (FLuc-C-HiBiT) SDR gain of signal screen - plus ATP. shares compounds with FLuc inh-1. purified FLuc-C-HiBiT + ATP, HiBiT complementation luminescence. Potency, µM (series often up to 32.7 µM), for the others: top-dose activation (gain of signal), hits mostly activators. 8.7% of 1,300 active. AID 1963319, 2024;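 also: signal reports ligand binding via conformational change of the enzyme rather than luciferase catalysis; % of control where 0% means no effect; nearly all actives have a fitted effect of over 55% in size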
FLuc inh-2: Firefly luciferase (FLuc-C-HiBiT) enzymatic inhibition screen - Functional assay; AID 1963320, 2024; 42% of 1,300 active; Potency, µM (titrated, usually from 32.7 µM), for the others: top-dose activity change, negative = inhibition, hits mostly inhibitors; purified FLuc-C-HiBiT enzyme, luciferin luminescence; shares compounds with FLuc inh-1; also: % is scaled to controls: 0 for no effect and ±100 for the full control effect; nearly all actives have a fitted effect of over 70% in size
Starred values were filed as active, the others as inactive; i = inactive; u = inconclusive; x = not tested or not shown; [ ] = remark or other dose. Unless noted, calls follow the shape of the dose curve; as a rule, active = well fitted curve in the direction sought with a large enough effect; inconclusive = small, poorly fitted or top-dose-only effect, or another doubt; inactive = no such curve, though single readings can be large; an effect the other way counts as inactive or inconclusive. Potency is read from the fitted curve at half-maximal effect.

SMILES	GPT2 inh	NPR1 antag	NIH3T3 tox	FLuc inh-1	HEK cytotox	FLuc SDR no ATP	FLuc SDR ATP	FLuc inh-2
CCOC(=O)c1ccc(NC(=O)c2csc3c2CCCC3)cc1	x	x	x	x	x	16%	11%	u
Cc1ccc(C(=O)N2CCC3(CC2)c2[nH]c4ccccc4c2CCN3C)cn1	0%	2%	-26%	i	-30%	x	x	x
Cc1cc(C)n(CC(=O)N2CCN3CCS(=O)(=O)N(C4CC4)C(=O)C3C2)n1 (stereo unspecified)	i	x	-2%	x	-19%	x	x	x
O=C(Nc1ccccc1)c1nc2c(o1)CCN(Cc1cccnc1)CC2	-10%[88.5 µM]	18µM*	u	0.35µM*	79µM*	u	u	5.7µM*
C[S+](=O)([O-])N1CCCN(c2ccc3nnc(-c4ccccc4)n3n2)CC1	x	x	u	x	-9%	x	x	x
COc1ccc(NC(=O)CCC2CCCN(S(=O)(=O)c3cccc(F)c3)C2)c(OC)c1 (stereo unspecified)	3%	x	u	x	u	x	x	x
CC(C)C[C@@H]1N[C@H](C(=O)O)Cc2cn(CC3CC3)c3cccc1c23	-34%[88.5 µM]	u	u	i	u	x	x	x
Cc1c(CN2CCOc3c(O)cc(-c4nc5ccccc5s4)cc3C2)cnn1C	x	x	x	x	x	13%	9%	-5%
CC(C)=CCN1CCNC(=O)C1CC(=O)NC(C)(C)c1cccc2ccccc12 (stereo unspecified)	0%	-2%	u	i	u	x	x	x
COc1ccc(C(=O)N2CCCC2C(=O)N2CCC(c3nc4ccncc4[nH]3)CC2)cc1 (stereo unspecified)	-7%	x	-10%	x	3%	x	x	x
O=C(O)c1ccc(-c2noc(-c3ccc(F)cc3)n2)cc1	x	x	x	x	x	u	0.56µM*	0.44µM*
O=C(Nc1ccc2c(c1)OCO2)c1cccc2c1CCN2C(=O)Nc1ccc(F)cc1	i	7.1µM*	-28%	0.71µM*	u	13%	0.25µM*	0.2µM*
Cc1cc(C)c(CN2CCC3(CC2)Cc2ccccc2CNC3=O)c(C)c1	i	x	0%	x	0%	x	x	x
COc1ccc(-c2noc([C@@H]3Cc4nc[nH]c4CN3C(=O)Nc3ccc(Cl)cc3)n2)cc1	i	-25%	u	13µM*	u	13%	8%	-13%
CC(CCn1cccn1)NC(=O)c1csc2nc(-c3ccc(C(F)(F)F)cc3)cn12 (stereo unspecified)	-6%	-27%	u	13µM*	u	17%	12%	9.9µM*
O=C(NCCOc1ccccc1)c1nc2c(o1)CCN(Cc1cccc(F)c1)CC2	1%[88.5 µM]	u	u	i	u	x	x	x
O=C(NCc1ccccc1)c1cn2cc(-c3ccc(C(F)(F)F)cc3)sc2n1	-2%	x	-16%	x	-7%	x	x	x
Cc1ccc(NC(=O)N2CCC(CCNC(=O)C3CC3)CC2)cc1F	i	-14%	-17%	11µM*	-12%	u	u	u
